# Legend:
# Experiment in all cases: yeast three-hybrid, YBZ-1, SC-Leu-His + 0.5 mM 3-AT, 4 days
# Details in all cases: tags: N-Gal4 AD-HA kept; label: inside an RPR1-promoter hybrid RNA with tandem MS2 sites; ssRNA
# PUM1 PUF domain R6-SFC = target: T1, PUM1 PUF domain R6-SFC (Homo sapiens, UniProt Q14671 828-1176, N1043S;Y1044F;Q1047C)
# T1 sequence: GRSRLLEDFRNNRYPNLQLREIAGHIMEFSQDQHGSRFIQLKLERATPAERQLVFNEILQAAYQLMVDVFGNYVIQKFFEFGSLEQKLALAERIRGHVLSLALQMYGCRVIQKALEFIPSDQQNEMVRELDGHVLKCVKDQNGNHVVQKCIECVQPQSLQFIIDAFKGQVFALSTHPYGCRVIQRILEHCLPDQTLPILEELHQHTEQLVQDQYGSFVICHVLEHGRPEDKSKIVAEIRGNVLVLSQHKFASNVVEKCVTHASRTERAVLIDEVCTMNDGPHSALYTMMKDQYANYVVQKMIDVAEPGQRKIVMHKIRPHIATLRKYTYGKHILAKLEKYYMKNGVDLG
# Outline: (§1)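 Pumilio-1 PUF domain libraries, randomized (NNK) at the three base-contacting residues of each repeat, were co-expressed with matching RNA elements from a centromeric plasmid in strain YBZ-1 (LexA–MS2 coat fusion, HIS3 reporter). Transformants were plated on SC-Leu (input) and SC-Leu-His + 0.5 mM 3-AT (selection) for four days, and repeat regions were PCR-amplified and Illumina-sequenced. The interaction score is the log2 change in variant frequency from input to selection, with pseudocount 1 where absent.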
# PUM1 PUF domain R3-GCR = PUM1 PUF domain R3-GCR (Homo sapiens, UniProt Q14671 828-1176, C935G;R936C;Q939R)
# Outline: as §1
# PUM1 PUF domain R4-ANG = PUM1 PUF domain R4-ANG (Homo sapiens, UniProt Q14671 828-1176, N971A;H972N;Q975G)
# Outline: as §1
# PUM1 PUF domain R8-RHQ = PUM1 PUF domain R8-RHQ (Homo sapiens, UniProt Q14671 828-1176, N1122R;Y1123H)
# Outline: as §1
# PUM1 PUF domain R5-FNS = PUM1 PUF domain R5-FNS (Homo sapiens, UniProt Q14671 828-1176, C1007F;R1008N;Q1011S)
# Outline: as §1
# PUM1 PUF domain R5-RNA = PUM1 PUF domain R5-RNA (Homo sapiens, UniProt Q14671 828-1176, C1007R;R1008N;Q1011A)
# Outline: as §1
# PUM1 PUF domain R5-RQE = PUM1 PUF domain R5-RQE (Homo sapiens, UniProt Q14671 828-1176, C1007R;R1008Q;Q1011E)
# Outline: as §1
# PUM1 PUF domain R3-RNG = PUM1 PUF domain R3-RNG (Homo sapiens, UniProt Q14671 828-1176, C935R;R936N;Q939G)
# Outline: as §1
# PUM1 PUF domain R1-SGD = PUM1 PUF domain R1-SGD (Homo sapiens, UniProt Q14671 828-1176, R864G;Q867D)
# Outline: as §1
# PUM1 PUF domain R4-GYV = PUM1 PUF domain R4-GYV (Homo sapiens, UniProt Q14671 828-1176, N971G;H972Y;Q975V)
# Outline: as §1
sequence,measurement,setting,value
GGCUAGAACUAGUGGAUCCCCCGGCGCCCGGCGGCUCGAGCCCGGGUAAGUGUAAAUAGUCUGCAUGCCGCCGGGCGCCAUGCCUGCAGGUCGACUCUAGAAAACAUG,binding signal,PUM1 PUF domain R6-SFC,4.7 log2 enrichment (interaction score)
same,binding signal,PUM1 PUF domain R3-GCR,0.62 log2 enrichment (interaction score)
same,binding signal,PUM1 PUF domain R4-ANG,0.25 log2 enrichment (interaction score)
same,binding signal,PUM1 PUF domain R8-RHQ,3.7 log2 enrichment (interaction score)
GGCUAGAACUAGUGGAUCCCCCGGCGCCCGGCGGCUCGAGCCCGGGUAAGUGUAUAUAGUCUGCAUGCCGCCGGGCGCCAUGCCUGCAGGUCGACUCUAGAAAACAUG,binding signal,PUM1 PUF domain R4-ANG,2.57 log2 enrichment (interaction score)
GGCUAGAACUAGUGGAUCCCCCGGCGCCCGGCGGCUCGAGCCCGGGUAAGUGUUAAUAGUCUGCAUGCCGCCGGGCGCCAUGCCUGCAGGUCGACUCUAGAAAACAUG,binding signal,PUM1 PUF domain R5-FNS,3.5 log2 enrichment (interaction score)
same,binding signal,PUM1 PUF domain R5-RNA,2.33 log2 enrichment (interaction score)
GGCUAGAACUAGUGGAUCCCCCGGCGCCCGGCGGCUCGAGCCCGGGUAAGUGUCAAUAGUCUGCAUGCCGCCGGGCGCCAUGCCUGCAGGUCGACUCUAGAAAACAUG,binding signal,PUM1 PUF domain R5-RNA,2.56 log2 enrichment (interaction score)
same,binding signal,PUM1 PUF domain R5-RQE,3.37 log2 enrichment (interaction score)
GGCUAGAACUAGUGGAUCCCCCGGCGCCCGGCGGCUCGAGCCCGGGUAAGUGUAAUUAGUCUGCAUGCCGCCGGGCGCCAUGCCUGCAGGUCGACUCUAGAAAACAUG,binding signal,PUM1 PUF domain R3-GCR,2.22 log2 enrichment (interaction score)
same,binding signal,PUM1 PUF domain R3-RNG,3.75 log2 enrichment (interaction score)
GGCUAGAACUAGUGGAUCCCCCGGCGCCCGGCGGCUCGAGCCCGGGUAAGCGUAAAUAGUCUGCAUGCCGCCGGGCGCCAUGCCUGCAGGUCGACUCUAGAAAACAUG,binding signal,PUM1 PUF domain R8-RHQ,5.53 log2 enrichment (interaction score)
GGCUAGAACUAGUGGAUCCCCCGGCGCCCGGCGGCUCGAGCCCGGGUAAGUGUAAGUAGUCUGCAUGCCGCCGGGCGCCAUGCCUGCAGGUCGACUCUAGAAAACAUG,binding signal,PUM1 PUF domain R3-GCR,3.87 log2 enrichment (interaction score)
GGCUAGAACUAGUGGAUCCCCCGGCGCCCGGCGGCUCGAGCCCGGGUAAGUGUAAAUGGUCUGCAUGCCGCCGGGCGCCAUGCCUGCAGGUCGACUCUAGAAAACAUG,binding signal,PUM1 PUF domain R1-SGD,5.76 log2 enrichment (interaction score)
GGCUAGAACUAGUGGAUCCCCCGGCGCCCGGCGGCUCGAGCCCGGGUAAGUGUACAUAGUCUGCAUGCCGCCGGGCGCCAUGCCUGCAGGUCGACUCUAGAAAACAUG,binding signal,PUM1 PUF domain R4-GYV,7.46 log2 enrichment (interaction score)
same,binding signal,PUM1 PUF domain R4-ANG,3.65 log2 enrichment (interaction score)
